Screening results (PubChem)
Only some compounds are listed: those with a hit (about 6.1% of all), similar ones and a draw of the others.
TGFb inhibitor: blocks TGF-b signaling; HepG2 CAGA-GFP TGF-b/SMAD3 reporter, GFP fluorescence, 18 h; TGF-beta stimulated, 500 pg/mL final; Potency, µM (titrated, usually from 46.1 µM), hits mostly inhibitors; actives 1.2% (n = 410,000); AID 588855; note: nearly all actives have a fitted effect of over 65% in size
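Inhibition of TGF-beta-driven CAGA-GFP reporter expression in HEPG2 cells is measured by cellular GFP fluorescence after 18 h stimulation with 500 pg/mL recombinant TGF-beta in 1% FBS medium at 37 degrees C.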
HepG2 viability: HepG2 cytotoxicity, counter-screen for TGF-b inhibitors | HepG2 CAGA-GFP viability, ATP luminescence, 18 h | Potency, µM (highest dose often 46.1 µM), usual class: cytotoxic | actives 0.76% (n = 410,000) | AID 588856
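CellTiter-Glo luminescence gave cytotoxicity after 18 hours at 37 degrees C. The cells were HepG2 CAGA-GFP in 1% FBS DMEM, stimulated with 500 pg/mL TGF-beta after compound addition. %Activity was normalised to no-cell wells (complete cell-killing) and DMSO (no toxicity), and curves were fitted and classified.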
RORg inh: inhibitors of mouse ROR gamma transcriptional activity | P51450 | Drosophila S2 Gal4-RORgamma UAS-luciferase reporter, 20 h | actives 5.4% (n = 310,000) | Potency, µM (doses to about 53.6 µM), usual class: inhibitors; note: nearly all actives have a fitted effect of over 60% in size
Target sequence (P51450 whole entry, looked up, the tested form may be a part): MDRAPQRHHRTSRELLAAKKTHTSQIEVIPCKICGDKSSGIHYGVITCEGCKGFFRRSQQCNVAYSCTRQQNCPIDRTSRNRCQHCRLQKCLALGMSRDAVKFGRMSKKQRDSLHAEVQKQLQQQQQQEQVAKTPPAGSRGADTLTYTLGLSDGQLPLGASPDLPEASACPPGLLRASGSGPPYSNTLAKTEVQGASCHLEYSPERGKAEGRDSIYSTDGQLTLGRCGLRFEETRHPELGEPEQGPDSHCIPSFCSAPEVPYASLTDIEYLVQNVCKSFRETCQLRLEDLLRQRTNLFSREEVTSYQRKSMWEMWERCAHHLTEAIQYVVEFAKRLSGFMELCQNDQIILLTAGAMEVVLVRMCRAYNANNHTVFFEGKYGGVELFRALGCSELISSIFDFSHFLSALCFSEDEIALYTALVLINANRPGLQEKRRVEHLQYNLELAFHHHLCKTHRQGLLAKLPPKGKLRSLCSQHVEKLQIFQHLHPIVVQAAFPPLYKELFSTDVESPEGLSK
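Drosophila Schneider cells stably carrying a metallothionein-driven Gal4 DBD–ROR gamma fusion and a UAS-Photinus luciferase reporter were exposed to compound for 1 hr, then induced with copper sulfate (700 uM final) for 20 hr at ambient temperature before luminescence reading.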
ATXN2 expr inh: reduces ATXN2 reporter expression in HEK-293 cells; HEK-293 ATXN2-luciferase reporter, luminescence, 24 h; Potency, µM (series often up to 57 µM), most hits filed as inhibitors; actives 0.72% (n = 360,000); note: nearly all actives have a fitted effect of over 55% in size
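qHTS (up to 57 uM final) was run with 24 h compound exposure of reporter cells at 37 °C. Each well was multiplexed: SteadyGlo luminescence measured ATXN2-luciferase expression after a fluorogenic Gly-Phe-AFC viability readout (25 uM final).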
Gal4-VP16 FLuc: inhibits Gal4-VP16 luciferase reporter, ROR gamma counter-screen; Drosophila S2 Gal4-VP16 UAS-luciferase, luminescence, 20 h; Potency, µM (doses to about 53.6 µM), hits mostly inhibitors; actives 3.5% (n = 310,000); AID 2546;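 note: Gal4-VP16 expression switched on by copper sulfate through the metallothionein promoter; nearly all actives have a fitted effect of over 50% in size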
S2 tox: viability counter-screen for ATXN expression inhibitors; S2 cells (HEK-293 line with an ATXN2-luciferase reporter) viability, CellTiter-Fluor protease fluorescence, 24 h; Potency, µM (series often up to 56.7 µM), usual class: cytotoxic; actives 0.49% (n = 400,000); note: nearly all actives have a fitted effect of over 40% in size
Hits are given with their value; ! = not confirmed by another sample. Calls come from the whole dose curve; as a rule, active = well fitted curve in the direction sought with a large enough effect; inconclusive = small, poorly fitted or top-dose-only effect, or another doubt; inactive = no such curve, though single readings can be large; an effect the other way counts as inactive or inconclusive.

Screening O=C(Cc1ccc(Br)cc1)Nc1nc2ccccc2[nH]1 returned TGFb inhibitor inactive, HepG2 viability inactive, RORg inh inconclusive, ATXN2 expr inh inactive, Gal4-VP16 FLuc inactive and S2 tox inactive.
For CC(/C=C/c1ccccc1)=N\NC(=O)c1ccncc1 the results were TGFb inhibitor inactive, HepG2 viability inactive, RORg inh 7.1µM, ATXN2 expr inh inactive, Gal4-VP16 FLuc 11µM and S2 tox inactive.
For OCCNCc1cc(Br)ccc1OCc1ccccc1Cl the results were TGFb inhibitor inconclusive, HepG2 viability inactive, RORg inh inactive, ATXN2 expr inh inactive, Gal4-VP16 FLuc inconclusive and S2 tox inactive.
For CN=c1scc(-c2ccc(F)cc2)n1/N=C/c1ccc(O)c(O)c1 the results were TGFb inhibitor inconclusive, HepG2 viability inactive, RORg inh 0.112µM, ATXN2 expr inh inconclusive, Gal4-VP16 FLuc 0.794µM and S2 tox inconclusive.
O=C(CSc1nc2ccccc2s1)NNC(=S)Nc1ccccc1 was read as TGFb inhibitor inactive, HepG2 viability inactive, RORg inh 1µM, ATXN2 expr inh inactive, Gal4-VP16 FLuc 4.47µM and S2 tox inactive.
For C[C@H]1[C@H](C)CC[C@]2(C(=O)O)CC[C@]3(C)C(=CC[C@@H]4[C@@]5(C)C[C@@H](O)[C@H](O)C(C)(C)[C@@H]5CC[C@]43C)[C@H]12 the results were TGFb inhibitor inconclusive, HepG2 viability inactive, RORg inh 10µM, ATXN2 expr inh inactive, Gal4-VP16 FLuc inconclusive and S2 tox inconclusive.
`Cc1cc(C)c(Cn2c3ccccc3c3cnn(CC(=O)N4CCCCCC4)c(=O)c32)c(C)c1` gave TGFb inhibitor inactive, HepG2 viability inactive, ATXN2 expr inh inactive and S2 tox inactive.
Screening Cc1ccc(C(=O)NC(=S)NCC2CCCO2)cc1[N+](=O)[O-] (centres undefined) returned TGFb inhibitor inactive, HepG2 viability inactive, RORg inh 7.1µM, ATXN2 expr inh inactive, Gal4-VP16 FLuc inconclusive and S2 tox inactive.
Screening CC1Cc2cc(S(=O)(=O)CCC(=O)NCc3ccccc3Cl)ccc2N1C(=O)C1CC1 (centres undefined) returned TGFb inhibitor inactive and HepG2 viability inactive.
Screening CCOc1ccc(NC(=O)NC(CC)Cn2nnc3ccccc3c2=O)cc1 (centres undefined) returned TGFb inhibitor inconclusive, HepG2 viability inactive, ATXN2 expr inh inactive and S2 tox inactive.
`COc1cc(O)c2c(c1)oc(=O)c1c3cc(O)c(O)cc3oc21` gave RORg inh 12.6µM! and Gal4-VP16 FLuc inconclusive.
`Cc1ccc(-n2cc3c(c2-c2ccccc2Br)c(=O)n(C)c(=O)n3C)cc1N` gave TGFb inhibitor inconclusive, HepG2 viability inactive, ATXN2 expr inh inactive and S2 tox inconclusive.
For C=CCN(CC=C)S(=O)(=O)c1ccc(NC(=S)NC(=O)C2CC2)cc1 the results were TGFb inhibitor 18µM, HepG2 viability inactive, RORg inh 11µM, ATXN2 expr inh inactive, Gal4-VP16 FLuc inconclusive and S2 tox inactive.
N#C/C(=N\Nc1cccc(Cl)c1)C(=O)c1ccccc1 was read as TGFb inhibitor inconclusive, HepG2 viability inactive, RORg inh inactive, ATXN2 expr inh inactive, Gal4-VP16 FLuc inconclusive and S2 tox inconclusive.
CCc1ccc(NC(=O)CCS(=O)(=O)c2ccc3c(c2)oc(=O)n3C)cc1 was read as TGFb inhibitor inactive, HepG2 viability inactive, ATXN2 expr inh inactive and S2 tox inactive.
Screening C=CCOc1ccc(-c2n[nH]c(=S)o2)cc1 returned TGFb inhibitor inconclusive, HepG2 viability inactive, RORg inh 11µM, ATXN2 expr inh inactive, Gal4-VP16 FLuc inactive and S2 tox inactive.
CC1CCCN(C(=O)c2cc3c(=O)n(C)c4ccccc4c3s2)C1 (centres undefined) was read as TGFb inhibitor inactive, HepG2 viability inactive, ATXN2 expr inh inactive and S2 tox inactive.
For Fc1ccc(/C=C2\CCCC3=C2Nc2ncnn2C3c2ccc(F)cc2)cc1 (centres undefined) the results were TGFb inhibitor inconclusive, HepG2 viability inactive, RORg inh inactive, ATXN2 expr inh 25µM, Gal4-VP16 FLuc inactive and S2 tox 18µM.
For CC(C)(Oc1ccc(Cl)cc1)C(=O)OCCCOC(=O)C(C)(C)Oc1ccc(Cl)cc1 the results were ATXN2 expr inh inactive and S2 tox inactive.
O=C(NCc1cccnc1)NC1(C(F)(F)F)Oc2ccc(Cl)cc2O1 (centres undefined) was read as TGFb inhibitor inconclusive, HepG2 viability inactive, RORg inh 11.2µM, ATXN2 expr inh inconclusive, Gal4-VP16 FLuc inconclusive and S2 tox inconclusive.
Screening CCOc1ccc2nc(N/C(N)=N/C(=S)Nc3cccc(OC)c3)nc(C)c2c1 returned TGFb inhibitor inactive, HepG2 viability inactive, RORg inh 0.79µM, ATXN2 expr inh inactive, Gal4-VP16 FLuc inconclusive and S2 tox inconclusive.
For CCCc1ccc(OC(=O)CSc2nnc(-c3cccs3)o2)cc1 the results were TGFb inhibitor inactive and HepG2 viability inactive.
`Cc1cc(C=C2C(=O)c3ccccc3C2=O)c(C)n1-c1ccc(C(=O)O)cc1` gave TGFb inhibitor inactive, HepG2 viability inactive, RORg inh inactive, ATXN2 expr inh inactive, Gal4-VP16 FLuc inactive and S2 tox inconclusive.
`CC(C)n1c(-c2ccc(C(C)(C)C)cc2)n[nH]c1=S` gave TGFb inhibitor inactive, HepG2 viability inactive, RORg inh 4.5µM, ATXN2 expr inh inactive, Gal4-VP16 FLuc 10µM and S2 tox inactive.
`CNc1nc2c(c(=O)n(C)c(=O)n2C)n1CC(O)COc1ccc(OC)cc1` (centres undefined) gave TGFb inhibitor inactive, HepG2 viability inactive, ATXN2 expr inh inactive and S2 tox inactive.
`Cc1ccc(N2CCN(S(=O)(=O)c3cccc4ccccc34)CC2)cc1Cl` gave TGFb inhibitor inconclusive, HepG2 viability inactive, ATXN2 expr inh inactive and S2 tox inactive.
Screening CSCC[C@H](NC(=O)[C@H](CC(C)C)NC(=O)CNC(=O)[C@@H]1CCCN1C(=O)[C@H](Cc1ccccc1)NC(=O)[C@H](Cc1ccccc1)NC(=O)[C@H](CC(=O)O)NC(=O)[C@H](Cc1cnc[nH]1)NC(=O)[C@H](CCSC)NC(=O)[C@@H](N)CC(=O)O)C(N)=O returned RORg inh inactive and Gal4-VP16 FLuc inactive.
S=C(NCc1ccco1)Nc1ccccn1 was read as TGFb inhibitor inactive, HepG2 viability inactive, RORg inh 1.8µM, ATXN2 expr inh inactive, Gal4-VP16 FLuc 13µM and S2 tox inactive.
`CCc1nnc(NC(=O)c2cccc(S(=O)(=O)N3CCN(c4ccccc4)CC3)c2)s1` gave TGFb inhibitor inactive, HepG2 viability inactive, RORg inh 12.6µM, ATXN2 expr inh inactive, Gal4-VP16 FLuc inconclusive and S2 tox inactive.
Cn1c(=O)c(-c2ccc(F)cc2)nc2cnc(OCc3ccccc3)nc21 was read as RORg inh inactive and Gal4-VP16 FLuc inactive.
